High-throughput results (PubChem BioAssay)
An excerpt weighted towards active compounds, which were near 3.3% of everything screened.
Sm TGR block: S. mansoni TGR enzyme inhibition; Q962Y6; purified TGR, DTNB reduction, TNB absorbance 405 nm; Potency, µM (highest dose often 114 µM), inactives show top-dose activity change, negative = inhibition, usual class: inhibitors; hit rate 3% among 360,000; further: nearly all actives have a fitted effect of over 60% in size
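First, TGR (20 nM dispensed) and NADPH were mixed with compound. Second, a 15 min room-temperature incubation followed. Third, further NADPH and then DTNB were added to start the reaction. Finally, TNB absorbance was monitored kinetically.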
AmpC inh detg: inhibitors of E. coli AmpC beta-lactamase with detergent; Potency, µM (series often up to 114 µM), inactives show top-dose activity change, negative = inhibition, most hits filed as inhibitors; P00811; AmpC hydrolysis of nitrocefin, absorbance 480 nm, 0.01% Triton; hit rate 0.041% among 370,000;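 further: 0% = no-compound wells and -100% = no-enzyme wells; nearly all actives have a fitted effect of over 25% in size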
Target sequence (P00811 whole entry, looked up): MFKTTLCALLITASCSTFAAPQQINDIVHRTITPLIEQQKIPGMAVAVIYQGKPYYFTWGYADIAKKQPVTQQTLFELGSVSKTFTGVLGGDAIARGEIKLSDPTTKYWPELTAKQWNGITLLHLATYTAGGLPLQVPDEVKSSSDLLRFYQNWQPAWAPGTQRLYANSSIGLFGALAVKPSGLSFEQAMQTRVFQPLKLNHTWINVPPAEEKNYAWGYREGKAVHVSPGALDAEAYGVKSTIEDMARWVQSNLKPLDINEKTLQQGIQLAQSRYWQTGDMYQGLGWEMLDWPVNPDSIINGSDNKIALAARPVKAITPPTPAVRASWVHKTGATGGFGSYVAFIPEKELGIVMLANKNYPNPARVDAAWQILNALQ
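AmpC (5.3 nM in the dispensed reagent) in 20 mM phosphate pH 7.0 with 0.01% (detergent screen) or 0.0001% Triton X-100 was preincubated with compounds for 15 min at room temperature. Nitrocefin was then added from an 800 uM solution, and hydrolysis was followed at 480 nm.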
AmpC no deterg: AmpC beta-lactamase inhibition without detergent | AmpC nitrocefin hydrolysis, absorbance 480 nm, 0.0001% Triton | Potency, µM (doses to about 57.1 µM), without a hit: at the top dose activity change, negative = inhibition, actives largely listed as inhibitors | hit rate 0.52% among 330,000 | AID 485341;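 further: plate controls were no compound for no effect and no enzyme for full effect; nearly all actives have a fitted effect of over 20% in size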
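AmpC (5.3 nM in the dispensed reagent) in 20 mM phosphate pH 7.0 with 0.01% (detergent screen) or 0.0001% Triton X-100 was preincubated with compounds for 15 min at room temperature. Nitrocefin was then added from an 800 uM solution, and hydrolysis was followed at 480 nm.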
Numbers without * were called inactive; ? = inconclusive; . = no result shown; [ ] = dose if it differs, or a comment. The call rests on the fitted dose curve; in most records, active means well fitted curve in the direction sought with a large enough effect; inconclusive means small, poorly fitted or top-dose-only effect, or another doubt; inactive means no such curve, though single readings can be large; an effect the other way counts as inactive or inconclusive. Unless noted, on the % scale 0 is the no-effect control and ±100 the full control effect; potency means the concentration at half of the fitted maximal effect.

SMILES	Sm TGR block	AmpC inh detg	AmpC no deterg
O=S(=O)(NCc1ccc2c(c1)OCO2)c1c(F)cc(F)cc1Br	-11%	?	-35%
O=C(CSc1nc2nn(-c3ccccc3)c(=O)c-2c2n1CCCCC2)Nc1ccc(F)c(F)c1	.	.	10µM*
Cc1ccc(C(=O)Oc2ccc(Cl)c3cccnc23)cc1[N+](=O)[O-]	11%	-6%	-16%
COc1cccc(C(=O)NC(=S)Nc2ccc(N3CCCC3)cc2)c1	?	-3%	-32%
O=C(COC(=O)CCC(=O)c1ccc(F)cc1)NCc1ccc(Cl)cc1	.	.	22%
Cc1ccc(Nc2nc(-c3ccc(F)cc3)cs2)nc1	41%	4%	-25%
Cc1ccc(OCC(=O)Sc2ccc(C)cc2)cc1	18µM*	2%	-35%
Cc1c(Cl)cnn1CC(=O)NC1C(=O)N2C(C(=O)O)=C(CSc3nnnn3C)CSC12 (stereo unspecified)	16µM*	-1%	-15%
CCOc1ccccc1NC(=O)CCS(=O)(=O)c1cccs1	56µM*	?	-17%
N#Cc1c(SCC(=O)Nc2nccs2)nc2c(c1-c1ccco1)CCCC2	45µM*	9%	-24%
CC1CC(C)CN(C(=O)C2CCN(S(=O)(=O)c3cccc4cccnc34)CC2)C1 (stereo unspecified)	0%	-3%	50%
Cc1cccc(NC(=O)CNC(=O)COc2ccc(-c3ccc(C#N)cc3)cc2)c1C	1%	-3%	28µM*
O=C(OCC(=O)N1CCCCC1)c1cc(=O)[nH]c2ccccc12	.	.	-12%
Cc1cccc2sc(N(CCCN3CCOCC3)C(=O)CS(=O)(=O)c3ccc(F)cc3)nc12	2%	-2%	220%
COc1ccc(N2C(=O)NC(=O)/C(=C/c3cccc(OC(=O)c4cccs4)c3)C2=O)cc1Cl	14µM*	-4%	-42%
COc1ccc(S(=O)(=O)N2CCCN(CC(=O)Nc3ccc(OC)c(Cl)c3)CC2)cc1	32µM*	-1%	79%
CC[N+](C)(CC)CCOC(=O)C(O)(c1ccccc1)C1CCCCC1 (stereo unspecified)	8%	4%	15%
OCC[C@H]1C[C@H](O)[C@@H](O)[C@@]2(CCc3ccccc3O2)O1	-5%	-6%	-10%
Cc1ccc(-c2nc3c(c(=O)[nH]c(=O)n3Cc3ccccc3)n2C)s1	-11%	7%	-20%
CSc1nsc(SCc2cnc(C)nc2N)n1	40µM*	?	-19%
COc1ccccc1NC(=O)COC(=O)c1ccc(S(=O)(=O)NCc2ccco2)cc1	?	3%	-38%
Cc1cccc(NC(=O)CCCCCN2C(=O)c3ccccc3C2=O)n1	3%	4%	7.1µM*
Cc1ccc(NC(=O)CSc2nnc(CSc3nc(C)cc(C)n3)n2Cc2ccco2)c(C)c1	50µM*	-3%	67%
COc1ccc(C2C(C(=O)OC(C)C)=C(C)N=c3s/c(=C\c4cccs4)c(=O)n32)cc1 (stereo unspecified)	-7%	-4%	-27%
CCOc1cc(-c2ccc(OC(=O)c3ccccc3)c(OC)c2)cc(=O)c2c(C)oc(C)c12	-23%	20%	.
SMILES	Sm TGR block	AmpC inh detg	AmpC no deterg
CCC(C)(C)n1nnnc1C(c1ccc(N(C)C)cc1)N1CCN(C2CCCCC2)CC1 (stereo unspecified)	22µM*	-1%	-6%
CCOc1ccc(S(=O)(=O)NCCSCc2ccco2)cc1	?	3%	-15%
Cc1ccc(C(=O)NC(=S)Nc2ccc(CN3CCCCC3)cc2)c(C)c1	.	-5%	-3%
Cc1ccc(CCNC(=O)Cn2nc(-c3ccc(C)cc3)ccc2=O)cc1	0%	-6%	.
Cc1ccccc1-c1nc(CS(=O)CC(=O)NCCc2ccc(Cl)cc2)c(C)o1 (stereo unspecified)	28µM*	5%	167%
COc1cc(C2C(C#N)=C(N)OC3=C2C(=O)CC(C)(C)C3)ccc1OCCN1CCOCC1 (stereo unspecified)	-26%	-9%	3%
O=C(/C=C/c1ccccc1)Nc1ccc(Cl)cn1	.	0%	-26%
Cc1ccccc1C(=O)N/N=C/c1ccc([N+](=O)[O-])s1	-35%	?	-26%
CNC(=S)NNC(=O)c1cc(-c2cccnc2)nc2ccccc12	?	5%	-24%
